High-throughput results deposited in PubChem by National Center for Advancing Translational Sciences (NCATS).
DT40 TDP1 no CPT: qHTS for Inhibitors of human tyrosyl-DNA phosphodiesterase 1 (TDP1): qHTS in cells in absence of CPT; DT40 Tdp1-/- hTDP1 cells, no CPT, ATP luminescence, 48 h; hit rate 15% among 420,000; Potency, µM (doses to about 46.2 µM), hits mostly inhibitors; AID 686978, 2013; note: nearly all actives have a fitted effect of over 55% in size
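Stably hTDP1-transfected Tdp1-null chicken DT40 cells were treated with library compounds minus camptothecin and grown for at least 48 hr at 37 °C, after which cellular ATP was quantified by luminescence.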
KAT2A inh: qHTS Assay for Inhibitors of GCN5L2. Histone acetyltransferase KAT2A (Homo sapiens), Q92830. GCN5L2 HAT assay, ThioGlo1 CoA-SH fluorescence. Potency, µM (top dose mostly 58.9 µM), most hits filed as inhibitors. hit rate 0.21% among 390,000
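Preincubate 20nM GCN5L2 with compound 15 min, RT → add 50uM ThioGlo1 + 75uM H3(1-25) + 70uM acetyl-CoA → read fluorescence 0 and 20 min. Primary qHTS; fluorescent artifacts likely.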
TDP1 inh: qHTS Assay for Inhibitors of Tyrosyl-DNA Phosphodiesterase (TDP1); recombinant TDP1, AlphaScreen DNA substrate cleavage; Potency, µM (highest dose often 130 µM), usual class: inhibitors; AID 485290, 2010; hit rate 0.28% among 350,000; Tyrosyl-DNA phosphodiesterase 1 (Homo sapiens), Q9NUW8; note: nearly all actives have a fitted effect of over 40% in size
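Here, a 5' biotin and 3' phosphotyrosine-FITC DNA oligonucleotide reports Tdp1 activity: intact substrate bridges AlphaScreen beads, while cleavage leaves a 3' phosphate and drops signal. All incubations at room temperature.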
VDR inh: Inhibitors of the vitamin D receptor (VDR): qHTS | Vitamin D3 receptor (Homo sapiens), P11473 | VDR-SRC2-3 peptide fluorescence polarization, 2 h | Potency, µM, usual class: inhibitors | hit rate 0.93% among 400,000
Target sequence (P11473 whole entry, looked up): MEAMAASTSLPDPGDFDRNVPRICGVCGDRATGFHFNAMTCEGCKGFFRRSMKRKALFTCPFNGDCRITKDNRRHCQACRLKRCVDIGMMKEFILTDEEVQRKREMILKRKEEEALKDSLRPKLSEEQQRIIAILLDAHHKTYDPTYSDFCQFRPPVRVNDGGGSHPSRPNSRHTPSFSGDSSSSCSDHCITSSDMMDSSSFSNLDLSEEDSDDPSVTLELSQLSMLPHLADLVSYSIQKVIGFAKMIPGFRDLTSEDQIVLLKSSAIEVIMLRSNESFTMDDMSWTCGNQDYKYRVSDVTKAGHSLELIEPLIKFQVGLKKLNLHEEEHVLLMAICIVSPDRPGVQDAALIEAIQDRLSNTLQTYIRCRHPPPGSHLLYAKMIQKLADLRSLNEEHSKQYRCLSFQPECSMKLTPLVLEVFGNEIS
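FP read-out; VDR + SRC2-3 coactivator peptide; 23 nl compound by pintool; 2 h RT incubation; reagents held at 4 deg C, protected from light.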
PLK1 PBD inh: qHTS for Inhibitors of PLK1-PDB (polo-like kinase 1 - polo-box domain): Primary Screen | Serine/threonine-protein kinase PLK1 (Homo sapiens), P53350 | Plk1 PBD binding of FITC phosphopeptide, fluorescence polarization | Potency, µM, most hits filed as inhibitors | hit rate 2.8% among 360,000 | AID 720504, 2013; note: series mostly up to about 57 µM; nearly all actives have a fitted effect of over 65% in size
TDP1 cell CPT: qHTS for Inhibitors of human tyrosyl-DNA phosphodiesterase 1 (TDP1): qHTS in cells in presence of CPT. hit rate 12% among 420,000. Potency, µM (titrated, usually from 46.2 µM), usual class: inhibitors. chicken DT40 Tdp1-/-;hTDP1 cells + 20 nM CPT, ATP luminescence, 48 h; note: nearly all actives have a fitted effect of over 55% in size
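Chicken DT40 Tdp1-/- cells stably complemented with human TDP1 were seeded at 400 cells/well in medium containing 20 nM camptothecin, exposed to pin-transferred compounds, and grown at 37 °C for at least 48 hr. Viability was read as ATP luminescence.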
Hits are given with their value; [ ] = another dose, or the depositor's remark. Rows were chosen to be rich in hits. Some 18% of all compounds tested hit in one or more screens of this group. Calls come from the whole dose curve; as a rule, active = well fitted curve in the direction sought with a large enough effect; inconclusive = small, poorly fitted or top-dose-only effect, or another doubt; inactive = no such curve, though single readings can be large; an effect the other way counts as inactive or inconclusive.

For CCCC(=O)Nc1nnc(SCc2cc(=O)c3cc(C)ccc3[nH]2)s1 the results were DT40 TDP1 no CPT inconclusive, KAT2A inh inactive, TDP1 inh inactive, VDR inh inactive and TDP1 cell CPT inconclusive.
`COc1ccccc1N/C(N)=N/c1nc(CSc2ccc(C)cc2)cc(=O)[nH]1` gave DT40 TDP1 no CPT 7.31µM, KAT2A inh inactive, TDP1 inh inactive, VDR inh inconclusive, PLK1 PBD inh inconclusive and TDP1 cell CPT 18.4µM.
Screening Cc1ccc(-n2nnnc2CNC(=O)c2ccccc2F)cc1C returned DT40 TDP1 no CPT inactive, KAT2A inh inactive, TDP1 inh inactive, VDR inh inactive and TDP1 cell CPT inactive.
For O=C(Nc1ccc(OC(F)(F)F)cc1)Nc1cccc([N+](=O)[O-])c1 the results were DT40 TDP1 no CPT 4.1µM, KAT2A inh inactive, TDP1 inh inactive, VDR inh inactive, PLK1 PBD inh inactive and TDP1 cell CPT 2.9µM.
`Cc1noc(C)c1CCC(=O)N1CCOc2ccc(CN3CCN(c4ccccn4)CC3)cc2C1` gave DT40 TDP1 no CPT inconclusive and TDP1 cell CPT inactive[9.04 µM].
`Cc1ccc(C)c(N2CCN(c3nc4ccccc4c4nc(CCn5nc(C)cc5C)nn34)CC2)c1` gave DT40 TDP1 no CPT inactive, KAT2A inh inactive, TDP1 inh inactive, VDR inh inactive and TDP1 cell CPT inactive.
`COCCN1C[C@@H](CO)O[C@@H](n2cnc3c(NCc4ccncc4)ncnc32)C1` gave DT40 TDP1 no CPT inactive, PLK1 PBD inh inactive and TDP1 cell CPT inconclusive.
Screening CC(C)=CC(=O)OCc1csc(CC(=O)Nc2ccccc2C)n1 returned DT40 TDP1 no CPT inactive, KAT2A inh inactive, TDP1 inh inactive, VDR inh inactive, PLK1 PBD inh inactive and TDP1 cell CPT inactive.
`COc1ccc(OC)c(-c2ccnc(-n3ncc(C(=O)NC(C)(C)CO)c3C3CC3)n2)c1` gave DT40 TDP1 no CPT inactive and TDP1 cell CPT inactive[9.04 µM].
CCCCOc1ccc2c(C)cc(=O)oc2c1OCCCC was read as DT40 TDP1 no CPT 26µM, KAT2A inh inactive, TDP1 inh inactive, VDR inh inactive, PLK1 PBD inh inactive and TDP1 cell CPT 16µM.
For Clc1ccc(Cn2nc(-c3ccccc3)nc2-c2ccccc2)cc1 the results were DT40 TDP1 no CPT inconclusive, KAT2A inh inactive, TDP1 inh inactive, VDR inh inactive, PLK1 PBD inh 24µM and TDP1 cell CPT inactive.
Screening CCc1ccc(NS(=O)(=O)c2c(C)nc3sc(CC)nn3c2=O)cc1 returned DT40 TDP1 no CPT 13µM, KAT2A inh inactive, TDP1 inh inactive[12.3 µM], VDR inh inactive, PLK1 PBD inh inactive and TDP1 cell CPT inconclusive.
Screening CCOC(=O)c1sc2nc(C)nc(N3CCN(S(=O)(=O)c4ccccc4)CC3)c2c1C returned DT40 TDP1 no CPT 6.5µM, KAT2A inh inactive, TDP1 inh inactive, VDR inh inactive, PLK1 PBD inh 24µM and TDP1 cell CPT 8.2µM.
For COc1ccc(-c2cc(C(=O)Nc3sc4c(c3C#N)CCCC4)no2)cc1OC the results were DT40 TDP1 no CPT inactive, KAT2A inh inactive, TDP1 inh inactive, VDR inh inconclusive and TDP1 cell CPT inactive.
Screening COc1ccccc1S(=O)(=O)Nc1ccc2nc(C)sc2c1 returned DT40 TDP1 no CPT 21µM, KAT2A inh inactive, TDP1 inh inactive, VDR inh inactive, PLK1 PBD inh inactive and TDP1 cell CPT 2.6µM.
For CC1=C[C@@H](C)[C@@H](c2ccc(C(F)(F)F)cc2)OC1=O the results were DT40 TDP1 no CPT inactive, KAT2A inh inactive, TDP1 inh inactive, VDR inh inactive, PLK1 PBD inh inactive and TDP1 cell CPT inactive.
Screening Cc1nn(C(=O)c2ccc(Cl)cc2)c(C)c1S(=O)(=O)N1CCCCCC1 returned DT40 TDP1 no CPT inactive, KAT2A inh inactive, TDP1 inh inactive, VDR inh inactive and TDP1 cell CPT inactive.
For CCC1CSC(Nc2ccc(C(=O)/C=C/c3cccc(C)c3)cc2)=N1 (configuration not stated) the results were DT40 TDP1 no CPT 15µM, KAT2A inh inactive, TDP1 inh inactive, VDR inh inactive, PLK1 PBD inh inactive and TDP1 cell CPT 16µM.
COC(=O)C1=C(C)NC(C)=C(C(=O)OC)C1C(=O)OCc1nnc(-c2ccccc2Cl)o1 was read as DT40 TDP1 no CPT inconclusive, KAT2A inh inactive, TDP1 inh inactive, VDR inh inactive, PLK1 PBD inh inactive and TDP1 cell CPT inconclusive.
`COc1ccc(N(C(C)C(=O)NCCSCc2cccc(Cl)c2)S(C)(=O)=O)cc1` (configuration not stated) gave DT40 TDP1 no CPT inconclusive, KAT2A inh inactive, VDR inh inactive, PLK1 PBD inh inactive and TDP1 cell CPT inconclusive.
Cc1ccc(OCc2cc(C(=O)NCc3cc(F)ccc3C)no2)cn1 was read as DT40 TDP1 no CPT inconclusive, KAT2A inh inactive, VDR inh inactive, PLK1 PBD inh inactive and TDP1 cell CPT 16µM.
O=C(CCn1nnc2ccccc21)OCC(=O)c1ccc(F)cc1 was read as DT40 TDP1 no CPT inactive, KAT2A inh inactive, TDP1 inh inactive[0.0935 µM], VDR inh inactive, PLK1 PBD inh inactive and TDP1 cell CPT inactive.
Screening CCCC1SCC(C)(C)NC1=O (configuration not stated) returned DT40 TDP1 no CPT inactive, VDR inh inactive, PLK1 PBD inh inactive and TDP1 cell CPT inactive.
Screening COc1ccc(CCNC(=O)c2nc(-c3ccc(Cl)cc3)n3c2CCCCC3)c(OC)c1 returned DT40 TDP1 no CPT 9.2µM, KAT2A inh inactive, TDP1 inh inactive, VDR inh inactive and TDP1 cell CPT 10.3µM.
Screening Cc1ccc(S(=O)(=O)Nc2ccc3nc(C)sc3c2)c(C)c1 returned DT40 TDP1 no CPT 15µM, KAT2A inh inactive, TDP1 inh inactive, VDR inh inactive, PLK1 PBD inh inactive and TDP1 cell CPT inconclusive.
For O=C(O)c1cc2c(s1)-c1ccccc1OC2 the results were DT40 TDP1 no CPT inactive, KAT2A inh inactive, TDP1 inh inactive, VDR inh inactive, PLK1 PBD inh inactive and TDP1 cell CPT inactive.
